Sampled rows, rich in hits. Any-hit rate of the full collection: about 4.9%.
HSF1 inh: HSF1 inhibitors in luciferase reporter cells, primary screen, cell-based, NIH3T3, luminescence. NIH3T3-HGL HSE-luciferase, MG132-induced, luminescence 8 h; stronger effect = lower value. actives 0.77% (n = 300,000). activity change, negative = inhibition, % at 7.5 µM (by protocol);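 active = more than half of replicate wells show activity change below -50%, luminescence cut by over half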;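 also: luciferase reports HSF-1 transcriptional activity via heat shock element; 0% = median of DMSO wells and -100% = zero luminescence signal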
dFosB act: activators of delta FosB homodimer, primary screen, biochemical, fluorescence polarization, TAMRA-CDK5 oligo, single point; Protein FosB (Mus musculus), P13346; purified delta FosB; percent of positive-control signal above neutral wells; activation, % at 25 µM; actives 0.99% (n = 340,000); AID 493131, 2011;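 active = mean activation above about 17%, with every replicate also reaching it, limit read from the data, passing the limit was not always enough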
Target sequence (P13346 whole entry, looked up): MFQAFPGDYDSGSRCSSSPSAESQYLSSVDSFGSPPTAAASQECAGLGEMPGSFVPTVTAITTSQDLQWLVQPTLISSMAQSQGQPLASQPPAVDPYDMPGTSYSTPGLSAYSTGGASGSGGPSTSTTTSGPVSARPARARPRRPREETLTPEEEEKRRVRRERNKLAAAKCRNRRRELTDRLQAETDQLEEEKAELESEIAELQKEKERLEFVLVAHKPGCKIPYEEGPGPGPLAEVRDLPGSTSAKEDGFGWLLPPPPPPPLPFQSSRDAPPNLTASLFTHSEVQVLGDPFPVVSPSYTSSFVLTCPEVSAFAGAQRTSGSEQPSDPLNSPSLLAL
HSF1 activator: HSF-1 activators, primary screen, NIH3T3-HGL cells, MG132 stress, luminescence, single point. NIH3T3-HGL HSF-1 luciferase reporter, 8 h; 100% = twice DMSO control signal. activation, % at 9 µM. actives 1.7% (n = 300,000). AID 504408, 2011;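 active = mean replicate activation of at least 50% with a set share of replicates each reaching 50%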;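 also: 0% = median of the neutral control wells and 100% = twice that signal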
MPTP inh: mitochondrial permeability transition pore inhibitors, primary screen, biochemical, isolated mouse mitochondria, absorbance | actives 1.4% (n = 360,000) | inhibition, % at 10 µM | Ca2+ swelling absorbance, 30 min;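 active = inhibition of 50% or more, scaled per plate between neutral and stimulator controls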;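 also: 0% = DMSO wells given calcium and 100% = 1 mM EGTA wells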
Platelet DG rel: inhibitors of platelet dense granule secretion, primary screen, cell-based, MLPCN, human platelets | human platelet-rich plasma, SFLLRN dense granule ATP release, luminescence | inhibition, %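 (compounds screened at 7.5 µM in platelet-rich plasma)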 | actives 0.22% (n = 300,000) | AID 1663, 2009;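 active = mean replicate score, as percent of positive control, at or above 50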
HSP90 refold inh: HSP90 inhibitors, primary screen, cell lysate, luminescence. Heat shock protein HSP 90 (rabbit reticulocyte lysate; luciferase refolding). inhibition, % at 5.6 µM. Rabbit reticulocyte lysate, luciferase refolding luminescence, 3 h. actives 0.91% (n = 290,000);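 active = inhibition above the screen-wide mean plus 3 SD, computed separately per campaign, cut at about 16% in these data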;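 also: 0% = DMSO wells and 100% = 60 µM geldanamycin wells; inhibitors lower the luminescence because luciferase stays unfolded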
The depositor's hits bear a star; · = no result shown.

SMILES | HSF1 inh | dFosB act | HSF1 activator | MPTP inh | Platelet DG rel | HSP90 refold inh
CCOC(=O)/C=C(\C)Nc1cc(C)nn1-c1ccccc1 | 31 | 6 | 54* | 1 | -2 | 4
Oc1[nH]c2ccc(Br)cc2c1N=NC(=S)NCC1CCCO1 (stereo not drawn) | -8 | -7 | -11 | 8 | 12 | 3
COc1ccc(NS(=O)(=O)c2ccc(O)c([N+](=O)[O-])c2)cc1S(=O)(=O)N1CCCCC1 | · | 6 | · | 0 | · | ·
CC(NC(=O)c1ccccc1Br)c1ccc2c(c1)CCCC2 (stereo not drawn) | 21 | -4 | 59* | -2 | 3 | 3
CCN(CC)CCCN(C(=O)c1ccco1)c1nc(-c2ccc(C)cc2)cs1 | -69* | 1 | -76 | 6 | 3 | 3
COC(=O)c1ccccc1NC(=O)NCc1ccncc1 | 2 | 4 | 2 | 3 | -11 | 0
Cc1cc(Br)c2nc3c(c(C(=O)O)c2c1)CCCCC3 | -3 | -4 | -6 | -10 | -1 | -2
CCCC(=O)N1CCC1(C)C(=O)Nc1ccc2scnc2c1 (stereo not drawn) | · | · | · | -1 | · | ·
Cc1cc(C)n(-c2nc3ccccc3c(=O)n2OCC#N)n1 | 0 | -3 | 9 | -1 | 3 | 4
O=C(Nc1ccc(N2CCCC2)cc1)c1ccccc1[N+](=O)[O-] | 12 | 25* | 12 | 0 | 1 | 3
CN(c1ccccc1)S(=O)(=O)c1ccc(NC(=O)c2ccc(-c3ccccc3)cc2)cc1 | 2 | -8 | 3 | 25 | -14 | 0
Cc1ccc(-c2nc(NC(=O)c3nn(C)cc3[N+](=O)[O-])sc2C)cc1C | -84* | 6 | -84 | -2 | -6 | 4
Cc1ccc(NC(=O)c2ccc(C(=O)c3ccccc3)cc2)nc1 | 10 | -7 | 20 | -1 | -4 | ·
COc1ccc(-n2ncc3c(N(C)C4CCCCC4)ncnc32)cc1 | -85* | -16 | -87 | 2 | 1 | 79*
CCN(CC)S(=O)(=O)c1cccc(NC(=O)CCNC(=O)NC23CC4CC(CC(C4)C2)C3)c1 | -66* | -13 | -74 | -2 | 5 | ·
Cc1ccc(C(NC(=O)c2ccccc2)C(Cl)Cl)cc1 (stereo not drawn) | 2 | -6 | 26 | 5 | -10 | 5
CCc1ccc(C2=NN(S(C)(=O)=O)C(c3cccs3)C2)cc1 (stereo not drawn) | 48 | -1 | 70* | 3 | 3 | 2
Cc1cc(NC(=O)c2cc(-c3ccccn3)nc3c(Cl)cccc23)no1 | -1 | 15 | -3 | 0 | -7 | 4
CCOC(=O)C1CCN(C(=O)Cn2nc(C)n3c(cc4cc(F)ccc43)c2=O)CC1 | 0 | -4 | 1 | 1 | 50* | -1
Cc1ccc(C(=O)O)cc1NC(=O)CSc1ncnc2sc3c(c12)CCC3 | -13 | -5 | -9 | 2 | 1 | -3
C=CCc1cccc(CNc2nc3ccccc3n2CCN2CCOCC2)c1O | 88 | -8 | 118* | 0 | -9 | -1
O=C(Nc1ccccc1O)c1c(O)c2c([nH]c1=O)CCCC2 | -6 | -5 | 7 | 3 | 0 | -3
CCCC(=O)Nc1cccc(NC(=O)c2cccc([N+](=O)[O-])c2C)c1 | -71* | -8 | -77 | -1 | 24 | 3
CC(C)(C)NC(=O)COC(=O)c1ccccc1Nc1ccc(SC(F)F)cc1 | 67 | -7 | 98* | 40 | -6 | -4
CC(C)CC(N)c1csc(Nc2cnccn2)n1 (stereo not drawn) | · | · | · | 0 | · | ·
SMILES | HSF1 inh | dFosB act | HSF1 activator | MPTP inh | Platelet DG rel | HSP90 refold inh
Cc1ccc(/C=C2\SC(=S)N(CCC(=O)NNS(=O)(=O)c3ccccc3)C2=O)cc1 | -4 | 22* | -5 | 5 | 5 | 2
CCN(CC)S(=O)(=O)c1ccc(NC(=O)CSc2nnc(-c3ccc(F)cc3)o2)cc1 | 7 | -2 | -4 | 6 | 7 | -2
COc1cccc(C(=O)NNC(=O)c2ccc3ccccc3c2)c1 | · | 2 | · | -2 | · | ·
COc1ccc(/C(N)=N/OC(=O)COc2ccccc2Cl)cc1 | 32 | 3 | 58* | -1 | -10 | -2
CCCOc1ccc(/C=N/Nc2ccccc2[N+](=O)[O-])c(O)c1 | -69* | 4 | -75 | 13 | 34 | 3
COc1cc(OC)c(-c2c3cc(O)c(=O)cc-3oc3cc(O)c(O)cc23)cc1OC | · | 22* | · | 19 | · | 1
CCOC(=O)C1=C(COC(=O)c2ccc(OC)c(OC)c2OC)NC(=O)NC1C (stereo not drawn) | -2 | -7 | 2 | 0 | 3 | ·
COc1ccc2oc(=O)c(C(=O)N3CCN(C(=O)c4ccccc4)CC3)cc2c1 | -2 | 3 | 7 | 0 | 6 | -2
CC(C)c1c(C(=O)N/N=C/c2ccsc2)nnn1-c1nonc1N | 6 | -1 | 0 | 2 | 20 | -2
Nc1ccn([C@@H]2O[C@H](CNCc3ccc(Oc4cc(-n5cccn5)ncn4)cc3)[C@@H](O)[C@H]2O)c(=O)n1 | · | · | · | -2 | · | ·
CN1C(=O)CCC(CCC(=O)O)(c2ccccc2O)C1=O (stereo not drawn) | -11 | -6 | -23 | -1 | -1 | 10
O=C(Nc1ccc(Cl)cc1)Nc1ccc(S(=O)(=O)Nc2ncccn2)cc1 | -6 | -9 | 5 | -1 | 0 | 2
O=C(Nc1ncccc1O)c1ccc(S(=O)(=O)Nc2ccccc2)cc1 | -18 | 0 | -21 | -1 | 6 | ·
O=C(O)c1cccc(OS(=O)(=O)c2cc(Br)ccc2Br)c1 | · | -9 | · | -1 | · | ·
Cc1ccc(N2C(=O)c3ccccc3C2O)nc1 (stereo not drawn) | -13 | · | -11 | · | 78* | 33*
CC/C(C)=N/Nc1cccc([N+](=O)[O-])c1 | -2 | -2 | 0 | 3 | -1 | -1
O=S(=O)(c1ccc(Cl)cc1)N1CCC(c2nc3ccccc3[nH]2)CC1 | 33 | 0 | 73* | -2 | -1 | 0
CCN(CC)c1ccc(C(=O)O)cc1 | -9 | -6 | -12 | 1 | -1 | 6
COc1cc(/C=C2\SC(=S)N(NS(=O)(=O)c3ccc(C)cc3)C2=O)ccc1O | 1 | 14 | 8 | 15 | 12 | -1
O=C(COC(=O)/C=C/c1cccc(F)c1)Nc1ccc2[nH]c(=O)[nH]c2c1 | 2 | 9 | 8 | -2 | · | ·
CC(=O)Nc1ccc(NC(=O)c2cc(-c3cc(C)cc(C)c3O)n[nH]2)cc1 | 0 | 22* | 9 | 1 | -1 | -5
NNC(=O)c1nn(-c2ccccc2)cc1O | -56* | · | -56 | · | -4 | -4

Screening results deposited in PubChem BioAssay by several laboratories.
